Experimental data: the supplement of paper PMC6609913
Structures can show the parent of a compound that is named as a salt. ± gives the standard deviation of the averaged measurements. The full ranking holds about 1,300 compounds; the median of “normalised cell viability” is about 1, and the lowest 2% start at about 0.14. What follows is part of a selection rich in the lowest values, with near analogues and random picks from the rest.

System: V-C8 (BRCA2-deficient hamster cells)
Test: normalised cell viability (fraction of plate median); higher = more viable cells (less toxic)
Details: 5 µM
How it was run: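 BRCA2-deficient hamster V-C8 cells and BRCA2-restored V-C8 cells were plated in 96-well plates, and library drugs were added 24 h later at 5 μM in 100 μl medium. Exposure lasted 3 days in screen 1 and 6 days in screen 2, next to solvent-only wells. Viability was then read by resazurin assay, median-plate normalised and averaged across triplicate wells.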

| Structure (SMILES) | normalised cell viability (treatment time: 3 days) | normalised cell viability (treatment time: 6 days) |
| --- | --- | --- |
| Clc1ccc(CCC(Cn2ccnc2)Sc2c(Cl)cccc2Cl)cc1 (centres undefined) [Butoconazole nitrate] | 0.839 ± 0.015 | 0.801 ± 0.028 |
| c1ccc([C@H]2CN3CCSC3=N2)cc1 [Levamisole hydrochloride] | 1.03 ± 0.02 | 1.02 ± 0.032 |
| C=C[C@H]1CN2CC[C@H]1C[C@@H]2[C@@H](O)c1ccnc2ccc(OC)cc12 [Quinidine hydrochloride monohydrate] | 0.997 ± 0.0082 | 0.876 ± 0.16 |
| CCOc1ccc(Cc2nccc3cc(OCC)c(OCC)cc23)cc1OCC [Ethaverine hydrochloride] | 0.625 ± 0.013 | 0.534 ± 0.022 |
| Nc1nc(=O)c2c([nH]1)NC[C@@H](CNc1ccc(C(=O)N[C@@H](CCC(=O)O)C(=O)O)cc1)N2C=O [Folinic acid calcium salt] | 1.05 ± 0.036 | 1.11 ± 0.06 |
| Cc1c(C)c2c(c(C)c1O)CCC(C)(COc1ccc(CC3SC(=O)NC3=O)cc1)O2 (centres undefined) [Troglitazone] | 0.68 ± 0.04 | 0.588 ± 0.04 |
| CC(C)(C)NC[C@H](O)COc1nsnc1N1CCOCC1 [Timolol maleate salt] | 1.01 ± 0.022 | 1.07 ± 0.065 |
| COc1ccc2c(c1)C(=O)N(CCc1ccc(S(=O)(=O)NC(=O)NC3CCCCC3)cc1)C(=O)C2(C)C [Gliquidone] | 1.05 ± 0.077 | 1.08 ± 0.049 |
| C[C@H](O)C(=O)Nc1c(I)c(C(=O)NC(CO)CO)c(I)c(C(=O)NC(CO)CO)c1I [Iopamidol] | 0.952 ± 0.093 | 1.09 ± 0.06 |
| CCCCNc1c(C(=O)OCC)c(C)nc2c1cnn2CC [Tracazolate hydrochloride] | 0.947 ± 0.034 | 1.03 ± 0.013 |
| Nc1cc(-c2ccncc2)c[nH]c1=O [Amrinone] | 0.938 ± 0.029 | 0.951 ± 0.018 |
| CCN(CC)CCCC(C)Nc1ccnc2cc(Cl)ccc12 (centres undefined) [Chloroquine diphosphate] | 0.756 ± 0.026 | 0.76 ± 0.0079 |
| O=C(O)Cc1cc(I)c(Oc2ccc(O)c(I)c2)c(I)c1 [Tiratricol, 3,3',5-triiodothyroacetic acid] | 0.981 ± 0.023 | 1.03 ± 0.032 |
| COc1cccc(N(C)C(=S)Oc2ccc3c(c2)CCCC3)n1 [Liranaftate] | 0.805 ± 0.038 | 0.74 ± 0.046 |
| NCc1ccccc1CC(=O)N[C@@H]1C(=O)N2C(C(=O)O)=C(CSc3nnnn3CC(=O)O)CS[C@H]12 [Ceforanide] | 1.02 ± 0.073 | 1.21 ± 0.22 |
| COC(=O)N/N=C/c1c[n+]([O-])c2ccccc2[n+]1[O-] [Carbadox] | 0.69 ± 0.18 | 0.549 ± 0.029 |
| O=C(Nc1ccc([N+](=O)[O-])cc1Cl)c1cc(Cl)ccc1O [Niclosamide] | 0.124 ± 0.0032 | 0.0967 ± 0.0062 |
| OCC(O)CN1CCN(c2ccccc2)CC1 (racemic) [Dropropizine (R,S)] | 0.964 ± 0.051 | 1.01 ± 0.057 |
| CC[C@H](C)[C@H](N)C1=N[C@H](C(=O)N[C@@H](CC(C)C)C(=O)N[C@H](CCC(=O)O)C(=O)N[C@H](C(=O)N[C@H]2CCCCNC(=O)[C@H](CC(N)=O)NC(=O)[C@@H](CC(=O)O)NC(=O)[C@H](Cc3cnc[nH]3)NC(=O)[C@@H](Cc3ccccc3)NC(=O)[C@H]([C@@H](C)CC)NC(=O)[C@@H](CCCN)NC2=O)[C@@H](C)CC)CS1 [Bacitracin] | 1.05 ± 0.02 | 0.983 ± 0.061 |

| Structure (SMILES) | normalised cell viability (treatment time: 3 days) | normalised cell viability (treatment time: 6 days) |
| --- | --- | --- |
| O=C(CCCCCCC(=O)Nc1ccccc1)NO [Vorinostat] | 0.14 ± 0.012 | 0.168 ± 0.012 |
| CN1CCCN=C1/C=C/c1cccs1 [Pyrantel tartrate] | 1.06 ± 0.019 | 1.02 ± 0.079 |
| Cc1ccc(S(=O)(=O)NC(=O)NN2CC3CCCC3C2)cc1 (centres undefined) [Gliclazide] | 1.04 ± 0.049 | 0.979 ± 0.091 |
| CCN(CC)CCc1nc(-c2ccccc2)no1 [Oxalamine citrate salt] | 0.986 ± 0.061 | 0.933 ± 0.14 |
| CC(C)(C)NC[C@H](O)c1ccc(O)c(CO)c1 [Levalbuterol hydrochloride] | 1.03 ± 0.049 | 0.99 ± 0.13 |
| Clc1ccc(COC(Cn2ccnc2)c2ccc(Cl)cc2Cl)cc1 (centres undefined) [Econazole nitrate] | 0.938 ± 0.028 | 0.98 ± 0.023 |
| CCOC(=O)OC(C)OC1=C(C(=O)Nc2ccccn2)N(C)S(=O)(=O)c2ccccc21 (centres undefined) [Ampiroxicam] | 1.03 ± 0.055 | 1.02 ± 0.041 |
| COc1cc([C@@H]2c3cc4c(cc3[C@@H](O[C@@H]3O[C@@H]5CO[C@@H](C)O[C@H]5[C@H](O)[C@H]3O)[C@H]3COC(=O)[C@H]23)OCO4)cc(OC)c1O [Etoposide] | 0.155 ± 0.0057 | 0.133 ± 0.017 |
| NNc1nncc2ccccc12 [Hydralazine hydrochloride] | 0.9847 ± 0.0028 | 1.03 ± 0.027 |
| O=C1CN2Cc3c(ccc(Cl)c3Cl)N=C2N1 [Anagrelide] | 1.01 ± 0.077 | 1.03 ± 0.054 |
| OC[C@H]1O[C@@H](Oc2ccc(O)cc2)[C@H](O)[C@@H](O)[C@@H]1O [Arbutin] | 1.05 ± 0.026 | 1.03 ± 0.058 |
| CC1(C)S[C@@H]2[C@H](NC(=O)[C@H](NC(=O)N3CCNC3=O)c3ccccc3)C(=O)N2[C@H]1C(=O)O [Azlocillin sodium salt] | 1.01 ± 0.015 | 0.988 ± 0.092 |
| CC(C)(C)C(=O)OCOC(=O)[C@@H]1N2C(=O)[C@@H](/N=C/N3CCCCCC3)[C@H]2SC1(C)C [Pivmecillinam hydrochloride] | 0.959 ± 0.056 | 1.01 ± 0.039 |
| C=C1C(=O)O[C@H]2[C@H]1CC/C(C)=C/CC[C@@]1(C)O[C@@H]21 [Parthenolide] | 0.199 ± 0.017 | 0.416 ± 0.11 |
| CC(C)c1c(C(=O)Nc2ccccc2)c(-c2ccccc2)c(-c2ccc(F)cc2)n1CC[C@@H](O)C[C@@H](O)CC(=O)O [Atorvastatin] | 0.633 ± 0.051 | 0.734 ± 0.032 |
| CC(C)(C)c1ccc(C(O)CCCN2CCC(C(O)(c3ccccc3)c3ccccc3)CC2)cc1 (centres undefined) [Terfenadine] | 0.13 ± 0.0051 | 0.1 ± 0.0041 |
| CC(C)(C(=O)O)c1ccc(C(O)CCCN2CCC(C(O)(c3ccccc3)c3ccccc3)CC2)cc1 (centres undefined) [Fexofenadine HCl] | 1.09 ± 0.02 | 1.04 ± 0.046 |
| CO[C@H]1/C=C/O[C@@]2(C)Oc3c(C)c(O)c4c(O)c(c5c(nc6cc(C)ccn65)c4c3C2=O)NC(=O)/C(C)=C\C=C\[C@H](C)[C@H](O)[C@@H](C)[C@@H](O)[C@@H](C)[C@H](OC(C)=O)[C@@H]1C [Rifaximin] | 0.964 ± 0.023 | 0.928 ± 0.017 |
| CC(=O)N1CCN(c2ccc(OCC3COC(Cn4ccnc4)(c4ccc(Cl)cc4Cl)O3)cc2)CC1 (centres undefined) [Ketoconazole] | 0.8 ± 0.022 | 0.898 ± 0.028 |

| Structure (SMILES) | normalised cell viability (treatment time: 3 days) | normalised cell viability (treatment time: 6 days) |
| --- | --- | --- |
| CC(C)(S)[C@@H](N)C(=O)O [Penicillamine] | 0.964 ± 0.074 | 1.04 ± 0.097 |
| Cc1ncc([N+](=O)[O-])n1CCO [Metronidazole] | 0.914 ± 0.088 | 1.04 ± 0.058 |
| CCN(CCO)CCCC(C)Nc1ccnc2cc(Cl)ccc12 (centres undefined) [Hydroxychloroquine sulfate] | 0.365 ± 0.05 | 0.524 ± 0.048 |
| COc1ccccc1OCC(O)CN1CCN(CC(=O)Nc2c(C)cccc2C)CC1 (centres undefined) [Ranolazine] | 1.04 ± 0.054 | 0.967 ± 0.086 |
| Cc1cc(N)c2ccccc2[n+]1CCCCCCCCCC[n+]1c(C)cc(N)c2ccccc21 [Dequalinium dichloride] | 0.171 ± 0.0032 | 0.162 ± 0.013 |
| C[C@H]1NC(=O)NC1=O [Methylhydantoin-5-(D)] | 0.968 ± 0.032 | 0.954 ± 0.077 |
| C=CC[N@@+]12CC[C@@]34c5ccccc5N5/C=C6/[C@H]7C[C@H]8[C@@]9(CC[N@@+]8(CC=C)C/C7=C/CO)c7ccccc7N(/C=C(/[C@@H](C[C@@H]31)/C(=C\CO)C2)[C@H]54)[C@@H]69 [Alcuronium chloride] | 0.939 ± 0.13 | 1.03 ± 0.079 |
| Clc1ccc(C(Cn2ccnc2)OCc2c(Cl)cccc2Cl)c(Cl)c1 (centres undefined) [Isoconazole] | 1.12 ± 0.04 | 1.09 ± 0.045 |
| OC(CCCN1CCCCC1)(c1ccccc1)c1ccccc1 [Diphenidol hydrochloride] | 1.06 ± 0.037 | 1.05 ± 0.031 |
| Nc1nc(=O)[nH]cc1F [Flucytosine] | 1.06 ± 0.02 | 0.987 ± 0.025 |
| COc1cc(NS(=O)(=O)c2ccc(N)cc2)ncn1 [Sulfamonomethoxine] | 1.02 ± 0.057 | 1.05 ± 0.031 |
| CN(C/C=C/c1ccccc1)Cc1cccc2ccccc12 [Naftifine hydrochloride] | 0.199 ± 0.019 | 0.219 ± 0.0077 |
| CC/C(=C(\c1ccccc1)c1ccc(OCCN(C)C)cc1)c1ccccc1 [Tamoxifen citrate] | 0.837 ± 0.019 | 0.767 ± 0.035 |
| CCOC(=O)Nc1ccc2c(c1)N(C(=O)CCN1CCOCC1)c1ccccc1S2 [Moricizine hydrochloride] | 1.1 ± 0.13 | 1.13 ± 0.083 |
| CC(=O)Nc1ccc(CC(=O)O)cc1 [Actarit] | 1.05 ± 0.015 | 1.03 ± 0.038 |
| CC1(C)S[C@@H]2[C@H](NC(=O)[C@H](N)c3ccccc3)C(=O)N2[C@H]1C(=O)OC1OC(=O)c2ccccc21 (some centres undefined) [Talampicillin hydrochloride] | 1.09 ± 0.082 | 1.02 ± 0.085 |
| N#CC(c1ccc(Cl)cc1)c1c(Cl)cc(-n2ncc(=O)[nH]c2=O)cc1Cl (centres undefined) [Diclazuril] | 0.905 ± 0.068 | 0.875 ± 0.068 |
| NCCCC(O)(P(=O)(O)O)P(=O)(O)O [Alendronate sodium] | 0.709 ± 0.1 | 0.515 ± 0.033 |
| C#CCN(C)CCCOc1ccc(Cl)cc1Cl [Clorgyline hydrochloride] | 1.11 ± 0.063 | 1.019 ± 0.0054 |
